Test results as given in the supplement of paper PMC7411054.

How the values were obtained:
Experiment in all cases: phenotypically active (imaging signature differs from DMSO and reproducible) at any of 0.3-9 uM (binary (1 = active, 0 = inactive)); higher = active
Details in all cases: treatment time: 24 h
A549-ACTB-RAB5A = tested on: A549-ACTB-RAB5A
Outline: (§1)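 Phenotypic activity depended on meeting both a deviation and a reproducibility criterion. The fifteen gene-edited A549, HepG2 and WPMY1 reporter lines were treated at 0.3, 1, 3 or 9 µM for 24 h, four wells each, then imaged live with features normalised to solvent control wells. Deviation required ≥3 of 4 wells past the 95th percentile of control Euclidean distances, and reproducibility a median replicate Pearson correlation above the 95th percentile of non-replicates.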

A549-CANX-COX4 = tested on: A549-CANX-COX4
Outline: as §1

A549-GM130-SQSTM1 = tested on: A549-GM130-SQSTM1
Outline: as §1

A549-TP53BP1-CLTA = tested on: A549-TP53BP1-CLTA
Outline: as §1

A549-TUBA1B-RELA = tested on: A549-TUBA1B-RELA
Outline: as §1

HepG2-ACTB-RAB5A = tested on: HepG2-ACTB-RAB5A
Outline: as §1

HepG2-CANX-COX4 = tested on: HepG2-CANX-COX4
Outline: as §1

HepG2-GM130-SQSTM1 = tested on: HepG2-GM130-SQSTM1
Outline: as §1

HepG2-TP53BP1-CLTA = tested on: HepG2-TP53BP1-CLTA
Outline: as §1

HepG2-TUBA1B-RELA = tested on: HepG2-TUBA1B-RELA
Outline: as §1

WPMY1-ACTB-RAB5A = tested on: WPMY1-ACTB-RAB5A
Outline: as §1

WPMY1-CANX-COX4 = tested on: WPMY1-CANX-COX4
Outline: as §1

WPMY1-GM130-SQSTM1 = tested on: WPMY1-GM130-SQSTM1
Outline: as §1

WPMY1-TP53BP1-CLTA = tested on: WPMY1-TP53BP1-CLTA
Outline: as §1

WPMY1-TUBA1B-RELA = tested on: WPMY1-TUBA1B-RELA
Outline: as §1

Measured: phenotypically active

CC(C)OC(=O)C(C)(C)Oc1ccc(C(=O)c2ccc(Cl)cc2)cc1 [Fenofibrate]
inactive: A549-ACTB-RAB5A 0 | A549-CANX-COX4 0 | A549-GM130-SQSTM1 0 | A549-TP53BP1-CLTA 0 | A549-TUBA1B-RELA 0 | HepG2-ACTB-RAB5A 0 | HepG2-CANX-COX4 0 | HepG2-GM130-SQSTM1 0 | HepG2-TP53BP1-CLTA 0 | HepG2-TUBA1B-RELA 0 | WPMY1-ACTB-RAB5A 0 | WPMY1-CANX-COX4 0 | WPMY1-GM130-SQSTM1 0 | WPMY1-TP53BP1-CLTA 0 | WPMY1-TUBA1B-RELA 0

C[C@@H]1O[C@@H](O[C@H]2C(=O)c3c(O)cc(O)cc3O[C@@H]2c2ccc(O)c(O)c2)[C@H](O)[C@H](O)[C@H]1O [Astilbin]
inactive: A549-ACTB-RAB5A 0 | A549-CANX-COX4 0 | A549-GM130-SQSTM1 0 | A549-TP53BP1-CLTA 0 | A549-TUBA1B-RELA 0 | HepG2-ACTB-RAB5A 0 | HepG2-CANX-COX4 0 | HepG2-GM130-SQSTM1 0 | HepG2-TP53BP1-CLTA 0 | HepG2-TUBA1B-RELA 0 | WPMY1-ACTB-RAB5A 0 | WPMY1-CANX-COX4 0 | WPMY1-GM130-SQSTM1 0 | WPMY1-TP53BP1-CLTA 0 | WPMY1-TUBA1B-RELA 0

CC(=O)OCC[N+](C)(C)C [acetylcholine]
inactive: A549-ACTB-RAB5A 0 | A549-CANX-COX4 0 | A549-GM130-SQSTM1 0 | A549-TP53BP1-CLTA 0 | A549-TUBA1B-RELA 0 | HepG2-ACTB-RAB5A 0 | HepG2-CANX-COX4 0 | HepG2-GM130-SQSTM1 0 | HepG2-TP53BP1-CLTA 0 | HepG2-TUBA1B-RELA 0 | WPMY1-ACTB-RAB5A 0 | WPMY1-CANX-COX4 0 | WPMY1-GM130-SQSTM1 0 | WPMY1-TP53BP1-CLTA 0 | WPMY1-TUBA1B-RELA 0

CCOc1cc(CC(=O)N[C@@H](CC(C)C)c2ccccc2N2CCCCC2)ccc1C(=O)O [repaglinide]
inactive: A549-ACTB-RAB5A 0 | A549-CANX-COX4 0 | A549-GM130-SQSTM1 0 | A549-TP53BP1-CLTA 0 | A549-TUBA1B-RELA 0 | HepG2-ACTB-RAB5A 0 | HepG2-CANX-COX4 0 | HepG2-GM130-SQSTM1 0 | HepG2-TP53BP1-CLTA 0 | HepG2-TUBA1B-RELA 0 | WPMY1-ACTB-RAB5A 0 | WPMY1-CANX-COX4 0 | WPMY1-GM130-SQSTM1 0 | WPMY1-TP53BP1-CLTA 0 | WPMY1-TUBA1B-RELA 0

CCCCC(=O)N(Cc1ccc(-c2ccccc2-c2nnn[nH]2)cc1)[C@H](C(=O)O)C(C)C [valsartan]
inactive: A549-ACTB-RAB5A 0 | A549-CANX-COX4 0 | A549-GM130-SQSTM1 0 | A549-TP53BP1-CLTA 0 | A549-TUBA1B-RELA 0 | HepG2-ACTB-RAB5A 0 | HepG2-CANX-COX4 0 | HepG2-GM130-SQSTM1 0 | HepG2-TP53BP1-CLTA 0 | HepG2-TUBA1B-RELA 0 | WPMY1-ACTB-RAB5A 0 | WPMY1-CANX-COX4 0 | WPMY1-GM130-SQSTM1 0 | WPMY1-TP53BP1-CLTA 0 | WPMY1-TUBA1B-RELA 0

CC[N+](C)(C)c1cccc(O)c1 [edrophonium]
inactive: A549-ACTB-RAB5A 0 | A549-CANX-COX4 0 | A549-GM130-SQSTM1 0 | A549-TP53BP1-CLTA 0 | A549-TUBA1B-RELA 0 | HepG2-ACTB-RAB5A 0 | HepG2-CANX-COX4 0 | HepG2-GM130-SQSTM1 0 | HepG2-TP53BP1-CLTA 0 | HepG2-TUBA1B-RELA 0 | WPMY1-ACTB-RAB5A 0 | WPMY1-CANX-COX4 0 | WPMY1-GM130-SQSTM1 0 | WPMY1-TP53BP1-CLTA 0 | WPMY1-TUBA1B-RELA 0

O=C(O)[C@H](Cc1c[nH]c2ccccc12)N1C(=O)c2ccccc2C1=O
inactive: A549-ACTB-RAB5A 0 | A549-CANX-COX4 0 | A549-GM130-SQSTM1 0 | A549-TP53BP1-CLTA 0 | A549-TUBA1B-RELA 0 | HepG2-ACTB-RAB5A 0 | HepG2-CANX-COX4 0 | HepG2-GM130-SQSTM1 0 | HepG2-TP53BP1-CLTA 0 | HepG2-TUBA1B-RELA 0 | WPMY1-ACTB-RAB5A 0 | WPMY1-CANX-COX4 0 | WPMY1-GM130-SQSTM1 0 | WPMY1-TP53BP1-CLTA 0 | WPMY1-TUBA1B-RELA 0

CCCCCN(C)CCC(O)(P(=O)(O)O)P(=O)(O)O [ibandronate]
inactive: A549-ACTB-RAB5A 0 | A549-CANX-COX4 0 | A549-GM130-SQSTM1 0 | A549-TP53BP1-CLTA 0 | A549-TUBA1B-RELA 0 | HepG2-ACTB-RAB5A 0 | HepG2-CANX-COX4 0 | HepG2-GM130-SQSTM1 0 | HepG2-TP53BP1-CLTA 0 | HepG2-TUBA1B-RELA 0 | WPMY1-ACTB-RAB5A 0 | WPMY1-CANX-COX4 0 | WPMY1-GM130-SQSTM1 0 | WPMY1-TP53BP1-CLTA 0 | WPMY1-TUBA1B-RELA 0

Nc1ncnc2c1ncn2[C@H]1O[C@@H](C(=O)N2CCN(CC(=O)Nc3cccc4c3CNC4=O)CC2)[C@H](O)[C@@H]1O
inactive: A549-ACTB-RAB5A 0 | A549-CANX-COX4 0 | A549-GM130-SQSTM1 0 | A549-TP53BP1-CLTA 0 | A549-TUBA1B-RELA 0 | HepG2-ACTB-RAB5A 0 | HepG2-CANX-COX4 0 | HepG2-GM130-SQSTM1 0 | HepG2-TP53BP1-CLTA 0 | HepG2-TUBA1B-RELA 0 | WPMY1-ACTB-RAB5A 0 | WPMY1-CANX-COX4 0 | WPMY1-GM130-SQSTM1 0 | WPMY1-TP53BP1-CLTA 0 | WPMY1-TUBA1B-RELA 0

CC[C@H]1OC(=O)[C@H](C)[C@@H](O[C@H]2C[C@@](C)(OC)[C@@H](O)[C@H](C)O2)[C@H](C)[C@@H](O[C@@H]2O[C@H](C)C[C@H](N(C)C)[C@H]2O)[C@](C)(O)C[C@@H](C)C(=O)[C@H](C)[C@@H](O)[C@]1(C)O [Erythromycin]
inactive: A549-ACTB-RAB5A 0 | A549-CANX-COX4 0 | A549-GM130-SQSTM1 0 | A549-TP53BP1-CLTA 0 | A549-TUBA1B-RELA 0 | HepG2-ACTB-RAB5A 0 | HepG2-CANX-COX4 0 | HepG2-GM130-SQSTM1 0 | HepG2-TP53BP1-CLTA 0 | HepG2-TUBA1B-RELA 0 | WPMY1-ACTB-RAB5A 0 | WPMY1-CANX-COX4 0 | WPMY1-GM130-SQSTM1 0 | WPMY1-TP53BP1-CLTA 0 | WPMY1-TUBA1B-RELA 0
